# The list is not random: actives were taken first. Their share in the collection is about 4.6%.
# D1 antagonist: antagonists of human D1 dopamine receptor; HEK293 TREx D1 cells, calcium flux, dopamine EC80; active compounds read low; activity change, negative = inhibition, % at 10 µM; 3.2% of 360,000 active; AID 504652; in the data active = activity change below about -30%; note: % is set by controls: 0 for no effect and ±100 for the full control effect
# Target sequence (P21728 whole entry, looked up): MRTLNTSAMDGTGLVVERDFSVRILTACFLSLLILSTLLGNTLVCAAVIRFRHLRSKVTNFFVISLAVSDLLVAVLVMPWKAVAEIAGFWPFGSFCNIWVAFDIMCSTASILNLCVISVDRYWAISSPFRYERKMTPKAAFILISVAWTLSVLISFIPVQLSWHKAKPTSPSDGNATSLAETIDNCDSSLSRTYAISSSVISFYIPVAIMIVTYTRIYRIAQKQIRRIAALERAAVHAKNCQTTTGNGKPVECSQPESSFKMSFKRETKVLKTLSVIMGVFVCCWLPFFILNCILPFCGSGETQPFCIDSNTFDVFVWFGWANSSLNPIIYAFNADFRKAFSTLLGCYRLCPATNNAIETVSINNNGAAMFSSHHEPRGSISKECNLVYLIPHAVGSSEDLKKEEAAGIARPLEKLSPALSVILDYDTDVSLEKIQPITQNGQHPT
#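 Using tetracycline-induced force-coupled D1 Hek293 cells and a calcium dye, signals were followed for 180 s after compound, then for 180 s after EC80 dopamine, to detect inhibitors.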
# TRHR agonist: activates the human TRH receptor; TRHR cells, calcium flux fluo-8, FDSS agonist mode; P34981; 0.18% of 360,000 active; activation, % at 2 µM; note: 0% is about no effect
#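 TRHR-expressing cells loaded with fluo-8 calcium dye; 23 nL library compound pin-transferred, kinetic FDSS fluorescence (Ex 480/Em 530) recorded about 180 s for agonist-induced calcium release, before a 10 nM TRH EC20 addition for potentiator mode.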
# D1 ag: activates the human D1 dopamine receptor. HEK293 T-REx D1 cells, calcium flux, agonist mode. P21728. activation, % at 2 µM. AID 504660. 1% of 360,000 active; note: 0% is about no effect
#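 Tetracycline-induced HEK293 TREx D1 cells, force-coupled to calcium signalling, were dye-loaded with a no-wash calcium kit. Compound was pin-added after a 10 s baseline. Fluorescence was read kinetically at 1 cycle/s for 180 s, with calcium rises flagged as agonism.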
# TRHR PAM: TRH receptor (human) allosteric enhancement; enhancement, % at 2 µM; TRHR cells, fluo-8 calcium fluorescence, EC20 TRH enhancement; AID 493056; 0.66% of 360,000 active; P34981; in the data active = enhancement above about 30%; note: 0% is about no effect
#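 Enhancer read-out: after compound pinning and an initial kinetic agonist-mode read, an EC20 of TRH (10 nM final) was injected and fluo-8 calcium signal (Ex 480/Em 530) followed at 1 s/cycle for 100 cycles in TRHR-expressing cells.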
# D1 PAM: potentiators of human D1 dopamine receptor; P21728; HEK293 TREx D1 cells, calcium flux, dopamine EC20 potentiation; potentiation, % at 10 µM; 0.036% of 360,000 active; AID 504651; in the data active = potentiation above about 30%; note: 0% is about no effect
# * = called active by the depositor; ! = a repeat was not active. Cut-off read from the data, not from the text of the source, unless noted: active = activation above about 30%; inactive = the rest.
SMILES,D1 antagonist,TRHR agonist,D1 ag,TRHR PAM,D1 PAM
CCOc1ccc(/C=C2/SC(=O)NC2=S)cc1,17.6,3.6,1.0,-1.6,-8.8
CC(C)C(NC(=O)c1ccc2c(c1)OCO2)C(=O)N/N=C/c1cccs1 (stereo not given),-26.8,-0.3,-0.1,-6.4,-8.4
CC1CCCCN1C(=S)Nc1ccc2nc3n(c(=O)c2c1)CCCCC3 (stereo not given),2.4,-0.6,1.1,-3.9,-3.0
COc1ccc(-c2nnc(C3CCN(C(=O)c4ccccc4F)CC3)o2)cc1,4.0,-0.1,-0.8,-4.7,-2.5
Cc1cc(C)c(NC(=O)C2CCN(c3nnc(C)c4c(C)n(-c5ccccc5)nc34)CC2)c(C)c1,7.7,-0.2,-0.3,1.4,1.4
CCCC(=O)NCc1nc2cccnc2n1Cc1ccc(F)cc1,3.9,0.0,0.5,2.6,3.0
COc1ccc(CCCc2nnc(SCC(=O)Nc3ccc(OC)cc3)o2)cc1,-5.3,-0.5,-1.2,-3.6,0.1
COc1ccc([C@H](NC(=O)OC(C)(C)C)C(=O)OC(C)(C)C)cc1,-47.0*,0.3,-0.1,-5.0,-8.0
COc1ccc2c(c1)c1c(c(=O)n(Cc3ccccc3)c(=O)n1Cc1ccccc1)n2C,4.8,0.0,0.4,2.5,-0.6
COc1ccccc1-c1nc(SCC(=O)Nc2ccc(C)c(C)c2)n[nH]1,-2.3,-0.4,1.3,2.1,-8.4
O=C(Nc1ccccc1C(=O)N/N=C/c1ccncc1)c1ccccc1,-31.8*,0.3,3.4,0.4,-11.2
CCCCOC(=O)c1ccc(NC(=O)COC(=O)C2CSC3(C)CCC(=O)N23)cc1 (stereo not given),-46.4*,1.5,22.3,-3.8,-7.5
COc1ccc(-c2nnc(SCC(=O)Nc3ccc(C)cc3)n2C)cc1,-90.2*,-0.5,-0.4,-1.1,0.4
N#C/C(=C/c1ccc(O)cc1)C(=O)NCc1ccc(Cl)cc1,5.2,2.3,33.5*,12.9,-4.7
CCOC(=O)c1nnn2c1nc(N1CCCCC1)c1ccccc12,-42.2*,0.1,-1.1,-5.9,6.5
CCN(C(=O)CN(C)S(=O)(=O)c1ccc2c(c1)c(=O)n(C)c(=O)n2C)c1ccc(OC)cc1,-5.4,-0.3,-0.3,28.3,-1.9
O=C(CCN1CCN(c2ccccc2F)CC1)Nc1ccc(F)cc1,-14.1,-0.2,2.0,-3.0,-26.0
CC1=CC(C)(C)N=C(Nc2ccc(C)cc2)S1,-33.0*,0.5,4.2,-4.5,-11.7
O=C1Nc2ccc(S(=O)(=O)NCCC3=CCCCC3)c3cccc1c23,-37.2*,0.1,16.8,3.8,-8.7
Cc1cccc(N2C(=O)CS(=O)(=O)C23C(=O)N(C)c2ccccc23)c1 (stereo not given),4.8,-0.2,2.1,10.7,-1.1
O=C(Nc1cccc2cccnc12)OCc1ccccc1,2.4,0.2,3.6,1.0,2.4
COc1ccc(Nc2oc(-c3cccs3)nc2C#N)cc1,-43.1*,-0.6,1.6,-6.3,-10.4
Cc1cc(C)c2sc(N(CCCN(C)C)C(=O)CN3C(=O)c4ccccc4C3=O)nc2c1,-6.1,2.5,42.1*,-0.5,-6.5
O=C(NCCc1ccccc1)c1cc2sccc2n1Cc1ccc(F)cc1,-30.6*,0.5,8.1,-6.9,-3.2
c1ccc(-c2ccccc2OCCCCN2CCCCCC2)cc1,-34.8*,-0.3,28.3,2.5,-12.4
SMILES,D1 antagonist,TRHR agonist,D1 ag,TRHR PAM,D1 PAM
COc1ccc(N=C2NC(=O)S/C2=C\c2ccc(N(C)C)cc2)cc1,-5.5,17.1,67.4*,-4.7,2.0
O=C(Cn1nnc(-c2ccc(Cl)cc2)n1)NC1CCN(Cc2ccccc2)CC1,-59.5*,-0.4,37.2*,-2.2,-10.0
COC(=O)c1c(-c2ccccc2)csc1NC1=NS(=O)(=O)c2ccccc21,-3.9,-0.4,10.8,32.4*,6.0
Cc1occc1C(=O)N/N=C/C=C/c1ccccc1,-10.6,-0.3,-0.9,-1.9,8.8
COc1ccc(-c2noc(N3CCC(C(=O)NCc4ccc(F)cc4)CC3)n2)cc1,-36.2*,-0.2,10.5,0.5,-9.8
COc1ccc(NC(=O)C2CCN(C(=O)N3CCOc4ccccc43)CC2)cc1,13.7,0.1,2.7,9.2,-0.7
CC(C)c1ccc(C(O)c2nc3ccccc3n2C)cc1 (stereo not given),-36.1*,-1.4,10.6,3.1,1.7
CCc1cc2c(SCc3ccc(C(=O)OC)o3)ncnc2s1,-31.5*,0.0,1.9,-2.3,-1.8
Cc1ccc(C(=O)Nc2ccc(SC(F)F)cc2)s1,-33.8*,0.8,8.7,-3.3,-5.1
CCCCOc1ccc(Cn2c(=O)oc3ccc(C)cc32)cc1,-79.0*,2.6,11.7,-2.0,-7.7
CCOc1ccccc1C(=O)NC1(C(F)(F)F)C(=O)Nc2c1c(=O)[nH]c(=O)n2-c1ccccc1 (stereo not given),-5.6,0.2,0.0,-0.2,-6.7
CC1OC2(C)OC(=N)C1(C#N)C(C#N)(C#N)C2c1ccccc1 (stereo not given),-35.4*,2.2,4.1,-11.6,4.5
CC1(C)OC(=O)C2(Cc3ccccc3N3CCCC32)C(=O)O1 (stereo not given),-1.2,-0.3,12.5,17.6,-1.3
NNC(=O)c1ccc(Cn2cc(Cl)cn2)cc1,-15.4,-0.2,2.3,-2.8,-3.9
Oc1ccc(COCc2ccc(F)cc2)c2cccnc12,-6.5,-0.5,2.7,25.4,-7.5
CN1CCN(c2ccc(NC(=O)c3ccco3)cc2Cl)CC1,-38.3*,0.4,1.7,1.5,-2.5
COc1ccc(CCC(=O)OC(C)C(=O)c2ccc(C)cc2)cc1 (stereo not given),-36.0*,-1.3,9.7,-2.7,-6.0
CCOC(=O)c1c(C)[nH]c(C(=O)CN2C(=O)NC3(CCCC3)C2=O)c1C,28.8,-0.1,2.0,2.5,-0.5
CCCN(CCC)C(=O)c1cc2c(=O)n3cccc(C)c3nc2s1,-60.5*!,-0.8,0.1,-7.3,3.3
CC(=O)c1ccc(OCCCC(=O)NC2CCCc3ccccc32)cc1 (stereo not given),-31.8*,-0.7,-0.2,-3.3,-0.7
CCCNC(=O)C1CC(=O)N(c2ccc(OCc3ccc(Cl)cc3)cc2)C1 (stereo not given),-6.7,0.1,11.8,-2.9,0.6
COc1ccccc1CNC(=O)C1CCC(CNS(=O)(=O)c2ccc3c(c2)CCCC(=O)N3)CC1 (stereo not given),-27.1,-0.2,3.4,-1.9,-3.0
CCOC(=O)c1c(C)sc(-c2c(-c3ccc4c(c3)OCCO4)[nH]c3c2c(=O)[nH]c(=O)n3C)c1O,10.4,16.3,22.6,-10.3,2.3
COc1ccc(NC(=O)N2CCC(c3nc(-c4cccs4)no3)CC2)cc1,-22.0,0.2,1.5,-2.5,-6.5

# Screens (PubChem)
